Among all 52,000 compounds or so, about 4,300 (8.3%) were called active. No stated cut-off is given here; in the data, active means survival mostly below about 52% (no sharp cut-off); inactive means mostly above about 56%. Shown is part of a subset that was picked to be rich in actives.

This assay relates to DeltatarO mutant. As to the kind of experiment: S. aureus survival, RN4220 and DeltatarO strains – OD600, teichoic acid synthesis inhibitors, primary screen (AID 463173). To be noted: S. aureus RN4220 wild type/DeltatarO growth, OD600, 18 h, active compounds read low, screened at 18.75 µg/mL (by protocol).
In the case of `Cc1cc(C)c2oc(C(=O)Nc3ccc(S(=O)(=O)N4CCC(C)CC4)cc3)cc(=O)c2c1`, the survival was 48% (inactive).

In the case of `Cc1cccc(OCC(=O)Nc2cccc3cccnc23)c1C`, the survival was 60% (active).

In the case of `COc1ccc(NC(=O)CCc2nnc3n(Cc4ccc(C)cc4)c(=O)c4ccccc4n23)cc1`, the survival is 59% (inactive).

Turning to `CCOC(=O)c1ccc(N2C(=O)c3n[nH]c(-c4ccco4)c3C2c2cccc(OC)c2)cc1` (centres undefined), the survival was 91% (inactive).

On to `Cc1ccc(C)c(OCc2nc3ccccc3n2C)c1`, for which the survival was 59% (inactive).

`COc1ccccc1Nc1c2c(nc3ccc(NC(=O)c4cccc(OC)c4OC)cc13)CCCC2`: the survival was 46% (active).

With `Cc1ccc(NC(=O)CCn2cnc3onc(-c4ccc(F)cc4)c3c2=O)c(Br)c1`, the survival is 102% (inactive).

With `O=C(CCCn1c(=O)c2cccn2c2ccc(F)cc21)NCc1ccc(Cl)cc1`, the survival was 38% (active).

`CC(C)(C)OC(=O)N1CCC(c2nnc(SCc3ccccc3F)o2)CC1`: the survival was 57% (inactive).

For the molecule `CCN(CC)C(=O)c1sc2c(c1C)c(=O)n(-c1ccc(Cl)c(Cl)c1)c(=O)n2Cc1cc(=O)n2ccccc2n1`, the survival is 112% (inactive).

Turning to `COc1ccccc1NC(=O)C1=C(C)Nc2ncnn2C1c1cccn1C` (centres undefined), the survival is 8% (active).

Consider `Cc1ccc(-c2nn(CC(=O)NC3CCCC3)c3c2cnc2ccc(F)cc23)cc1C`, for which the survival was 93% (inactive).

For the molecule `COc1ccc(/C=C/C(=O)Nc2nc3n(n2)C(c2ccccc2)C=C(c2ccc(Cl)cc2)N3)cc1` (centres undefined), the survival is 77% (inactive).

With `COc1ccc(Nc2ncc(C(=O)Nc3cc(C)ccc3OC)c3ccccc23)cc1`, the survival is 50% (inactive).

Consider `O=C(COc1ccccc1)Nc1c(Cl)ccc2nsnc12`, for which the survival was 74% (inactive).

Consider `CC(OC(=O)CN1C(=O)COc2ccccc21)C(=O)NCc1cccs1` (centres undefined), for which the survival was 100% (inactive).

On to `CCCCN1C(C(=O)c2ccccc2)=C(OC(C)=O)c2ccccc2S1(=O)=O`, for which the survival was -4% (active).

Turning to `COc1ccc(C)cc1S(=O)(=O)Nc1cccc(-c2ccc(N3CCC(C)CC3)nn2)c1`, the survival is -2% (active).

In the case of `COc1ccc(NC(=O)c2cnc(N3CCCCC3)c3ccccc23)cc1Cl`, the survival was 78% (inactive).

For `COc1ccc(CC(=O)NCc2ccc3c(c2)CCN3C(=O)c2ccc(C)cc2)cc1OC`, the survival is 99% (inactive).

On to `Cc1c(C(=O)O)oc2c1-c1nn(Cc3ccc(Cl)cc3)cc1CC2`, for which the survival is 89% (inactive).

As to `Cc1cc(C)c(NS(=O)(=O)c2ccc(-c3cnc(C4CC4)o3)cc2)c(C)c1`, the survival was 99% (inactive).

With `COc1ccc(-c2cc(C(F)(F)F)nc(SCC(=O)N3CCC(C)CC3)n2)cc1`, the survival is 56% (inactive).

Consider `Cc1ccc(CN2CCCN(Cc3c(C)cc(C)cc3C)S2(=O)=O)cc1`, for which the survival was 91% (inactive).

Take `O=C(c1ccc2c(Cl)c3c(nc2c1)CCCC3)N1CCN(c2cccc(C(F)(F)F)c2)CC1`: the survival was 64% (inactive).

As to `CCOC(=O)C1CCCN(C(=O)c2ccc3c(c2)N(Cc2cccc(Cl)c2)C(=O)c2ccccc2S3(=O)=O)C1` (centres undefined), the survival was 64% (inactive).

Turning to `COc1ccc(Cl)cc1NC(=O)c1cc(S(=O)(=O)N(C)Cc2ccccc2)ccc1F`, the survival was 74% (inactive).

As to `CCCCN(C)CCCNC(=O)c1cc(-c2ccc(Br)s2)nc2ccccc12`, the survival was 33% (inactive).

Turning to `CCOC(=O)c1c(C)[nH]c(C)c1S(=O)(=O)NCC(=O)Nc1cccc(SC)c1`, the survival was 66% (inactive).

As to `CCN(CC)C(=O)CSc1nc(-c2ccc(C)cc2)nc2c1Cc1c(CO)cnc(C)c1O2`, the survival was 39% (active).

Take `CCOC(=O)c1ccccc1NC(=O)CN1CCCN(Cc2cccc(Cl)c2)S1(=O)=O`: the survival is 101% (inactive).

In the case of `Cc1cccc(Cn2nnc3c(=O)[nH]c(C4CCN(C(=O)c5ccccc5F)CC4)nc32)c1`, the survival was 46% (inactive).

On to `CCN(CC)CCNC(=O)c1sc2nc3n(c(=O)c2c1C)CCCCC3`, for which the survival is 53% (inactive).

With `CC(=O)c1cccc(S(=O)(=O)NCCc2csc3nc(-c4ccc(F)cc4)nn23)c1`, the survival is 88% (inactive).

For the molecule `Cc1ccccc1S(=O)Cc1ccc(C(=O)N2CCN(c3cccc(C)c3C)CC2)o1` (centres undefined), the survival is 61% (inactive).

`COc1ccccc1CN(Cc1ccco1)c1cnc(S(C)(=O)=O)nc1C(=O)Nc1cc(C)ccc1C`: the survival was 58% (inactive).

On to `Cc1ccccc1Nc1c(-c2ccc(N3CCOCC3)cc2)nc2ccc(Br)cn12`, for which the survival is 74% (inactive).

As for `COc1cc(Cl)c(C)cc1NC(=O)c1sc2nc3n(c(=O)c2c1C)CCCCC3`, the survival is 52% (inactive).

In the case of `COc1ccc(Cl)cc1NC(=O)c1cc(S(=O)(=O)NC2CCCCCC2)ccc1F`, the survival is 71% (inactive).

As to `Cc1ccc(NC(=O)Cn2c(=O)n(CCCCC(=O)NCCc3ccccc3)c(=O)c3ccccc32)c(C)c1`, the survival was 84% (inactive).

For `CCC(=O)Nc1cccc(-c2nc3ccccc3[nH]2)c1C`, the survival is 94% (inactive).

Consider `COc1ccc(C2C(C(=O)Nc3ccccc3)=C(C)Nc3nc(SCC(=O)c4ccc(C)cc4)nn32)cc1` (centres undefined), for which the survival is 71% (inactive).

Regarding `CC(C)(C)c1ccc(C(=O)Nc2cc(-c3nc4ccccc4o3)ccc2Cl)cc1`, the survival is 13% (active).

Take `Cc1cccc(-n2c(=O)c3c4c(sc3n3cnnc23)CCCC4)c1`: the survival is 72% (inactive).

`CCN(CC)c1ccc(-c2nc(-c3ccncc3)no2)cc1[N+](=O)[O-]`: the survival is 79% (inactive).

On to `Cc1cc(S(=O)(=O)Nc2ccc(O)c(Sc3nc4ccccc4s3)c2)ccc1Cl`, for which the survival is -1% (active).

Consider `CCN1C(=O)/C(=C\C=C2/N(CC)c3ccc(C(=O)OC)cc3N2CC)SC1=S`, for which the survival is 78% (inactive).

As for `CCNC(=O)c1cnc2sc(N3CCC(C)CC3)nn2c1=O`, the survival is 74% (inactive).

As to `CCc1nn(CC(=O)NCc2ccc(C)cc2)c(=O)c2cc3occc3n12`, the survival was 105% (inactive).

For the molecule `COc1cccc(OC)c1C(=O)Nc1ccc2c(c1)N(C(C)=O)CCC2`, the survival was 78% (inactive).

With `COc1cc2ccccc2cc1C(=O)Nc1cccc(-c2nc3cc(C)c(C)cc3o2)c1C`, the survival was 45% (active).

Take `COc1ccc(CNC(=O)c2ccc3nc(CCc4ccccc4)oc3c2)c(OC)c1`: the survival is 135% (inactive).

With `Cc1ccc(NC(=O)c2c(C)oc3ccc(O)c(CN4CCCC4)c23)c(C)c1`, the survival was 67% (inactive).

Turning to `CCC(=O)N1c2ccccc2CC1C(=O)NCCN1CCN(c2cc(Cl)ccc2C)CC1` (centres undefined), the survival was 52% (active).

Regarding `CNCC(=O)NC(c1ccccc1)c1ccccc1`, the survival is 97% (inactive).

For the molecule `Cc1cc(C)cc(N(CC(=O)NCc2ccco2)C(=O)c2snc(C(N)=O)c2N)c1`, the survival was 93% (inactive).

For `Cn1c2ccccc2c2c(C(=O)N3CCN(c4ccc(F)cc4)CC3)cn(C3CCCCC3)c(=O)c21`, the survival was 132% (inactive).

As to `Nc1ncnc2nc(SCC(=O)O)[nH]c12`, the survival was 86% (inactive).

Turning to `O=C(Nc1cccnc1N1CCOCC1)c1cc2ccccc2oc1=O`, the survival was 79% (inactive).

Take `Cc1cccc(N2CCN(C(=O)c3cccn4c(=O)c5cc(Cl)ccc5nc34)CC2C)c1` (centres undefined): the survival was 66% (inactive).

For `O=C(Cn1c(=O)c2cccn2c2ccccc21)NCCc1ccccc1`, the survival is 62% (inactive).

As for `Oc1c(C(c2ccccc2)N2CCN(c3cccc(Cl)c3)CC2)sc2nc(-c3ccco3)nn12` (centres undefined), the survival was 74% (inactive).

Regarding `CCN(C(=O)CSc1nc2ccccc2n1CC(=O)Nc1ccccc1C)c1ccccc1`, the survival is -5% (active).

Take `CC(=O)c1ccc(NS(=O)(=O)c2ccc3[nH]c4c(c3c2)CCCCCC4)cc1`: the survival is 84% (inactive).

As for `COc1cccc(CN2CCc3nc(N4CCN(C)CC4)ncc3C2)c1`, the survival is 84% (inactive).

For the molecule `CCc1ccc(C2C(C(=O)Nc3ccccc3)=C(C)Nc3c(C(=O)Nc4ccc(C)cc4)cnn32)cc1` (centres undefined), the survival was 17% (active).

Turning to `CCN1C(=O)c2ccccc2Sc2ccc(NC(=O)Nc3ccc(Br)c(C)c3)cc21`, the survival was 71% (inactive).

On to `COC(=O)CC1Oc2ccccc2-n2cc(-c3ccc(Cl)cc3)nc21` (centres undefined), for which the survival was 69% (inactive).

`COc1cccc(OCc2cc(=O)n3cc(C)sc3n2)c1`: the survival was 40% (active).

Regarding `CCOC(=O)c1c(NC(=O)CCCOc2ccc(C(C)(C)C)cc2)sc2c1CCCC2`, the survival was 14% (active).

For the molecule `Cc1ccc(CN2c3ccccc3-c3nc(SCC(=O)NCCc4ccccc4)ncc3S2(=O)=O)cc1`, the survival is 55% (inactive).

`Cc1ccc(NC(=O)c2c(C)cc(C)nc2SCC(=O)Nc2ccc(Br)cc2)cc1`: the survival was 40% (active).

For the molecule `CN(CCCNC(=O)Cn1ncc2c([nH]c3ccccc32)c1=O)Cc1ccccc1`, the survival was 100% (inactive).

As to `CCOC(=O)c1c(NC(=O)c2cc3ccccc3c(=O)o2)sc2c1CCCC2`, the survival was 45% (active).

Take `CCc1ccc2[nH]c(=O)c(CN(CCO)C(=S)NCc3ccco3)cc2c1`: the survival is 88% (inactive).

In the case of `CCOC(=O)c1c(C)[nH]c(C)c1S(=O)(=O)N1CCC(C(=O)N2CCN(c3ccccc3)CC2)CC1`, the survival was 90% (inactive).

With `Cc1ccc(-n2ncc(C(=O)NC3CCCCC3)c2C2CCN(C(=O)OC(C)(C)C)CC2)cc1`, the survival is 116% (inactive).

`O=C1CN(C(=O)c2ccc(Cl)cc2Cl)C(c2ccc(F)cc2)c2cc(F)ccc2N1` (centres undefined): the survival was 65% (inactive).

Take `COc1ccccc1CNC(=O)c1ccc2c(c1)N(Cc1cc(C)ccc1C)C(=O)c1ccccc1S2`: the survival is 68% (inactive).

For `CCOC(=O)c1ccccc1NC(=O)N(C)CCc1c(C)nn(CC)c1C`, the survival was 78% (inactive).

In the case of `Cc1ccc(CN(C(=O)COc2ccc(C)c(C)c2)C2CCS(=O)(=O)C2)o1` (centres undefined), the survival is 92% (inactive).

For `COc1cc(NC(=O)c2cc(-c3ccc4c(c3)OCO4)on2)cc(OC)c1OC`, the survival was 115% (inactive).

As to `CCc1ccccc1NC(=O)C1(S(=O)(=O)c2ccc(Cl)cc2)CC1`, the survival is 90% (active).

Take `CC(C)c1ccc(NC(=O)C2CCC(CNS(=O)(=O)c3ccc4c(c3)CCCC(=O)N4)CC2)cc1` (centres undefined): the survival was 73% (inactive).

As to `COc1cccc(Cn2c(NCc3ccc(C)cc3)nc3c2c(=O)n(C)c(=O)n3C)c1`, the survival is 79% (inactive).

For `COc1cccc(C(=O)NCc2nc(-c3ccccc3)no2)c1OC`, the survival is 43% (active).

As to `Cc1ccc(C(=O)Nc2c(C(=O)Nc3ccc(C)c(C)c3)sc3nc(C)cc(C)c23)cc1`, the survival was 54% (inactive).

As for `O=C(c1cccc(C(F)(F)F)c1)C1CCN(C(=O)N2CCOCC2)CC1`, the survival was 103% (inactive).

For `CCOC(=O)N1CCc2c(sc3c2c(=O)n(-c2ccc(CC)cc2)c(=O)n3CC(=O)c2ccc(F)cc2)C1`, the survival was 80% (inactive).

In the case of `Cc1ccc(S(=O)(=O)N(CC(O)Cn2c3ccccc3c3ccccc32)c2cccc(C(N)=O)c2)cc1` (centres undefined), the survival is 38% (active).

In the case of `CCCN(C(=O)CCc1nc(-c2ccccc2F)no1)c1ccc(CC)cc1`, the survival was -7% (active).

In the case of `COc1ccccc1Nc1nc(Nc2cccc(C(F)(F)F)c2)nc(N2CCOCC2)n1`, the survival was 73% (inactive).

`N#C/C(=C\c1ccc(-c2ccccc2)o1)C(=O)Nc1ccccc1`: the survival is 90% (inactive).

With `Cc1nn(C(=O)COc2ccccc2)c(C)c1Sc1ccccc1`, the survival is 115% (inactive).

`COc1cc(-c2cc3n(C)c(C)c(CCC(=O)NC4CCC(C)CC4)c(=O)n3n2)cc(OC)c1OC` (centres undefined): the survival was 101% (inactive).

As for `CCC(=O)Nc1ccccc1-c1nc2ccccc2n(CC(=O)c2ccc(C)cc2)c1=O`, the survival is 50% (inactive).

As for `O=C(Cn1c(=O)c2cc(Cl)ccc2n2nncc12)Nc1ccccc1`, the survival was 75% (inactive).

For the molecule `COCCCNC(=O)CCC(=O)N1Cc2ccccc2Oc2ncccc21`, the survival was 84% (inactive).

Turning to `Cc1ccc(Cl)cc1N1CCN(C(=O)C2CCCN(Cc3nc(-c4cccc(Cl)c4)oc3C)C2)CC1` (centres undefined), the survival was 66% (inactive).

Values taken from PubChem BioAssay AID463173 (ICCB-Longwood Screening Facility, Harvard Medical School, 2010).
